HEK293 tox = cytotoxic compounds in HEK 293 cells; AID 1345083; Potency, µM (top dose mostly 115 µM), for inactives: top-dose activity change, negative = cytotoxicity, hits mostly inhibitors; HEK 293 viability, ATP luminescence (CellTiter-Glo), 48-72 h; 6.6% of 94,000 active; further: nearly all actives have a fitted effect of over 60% in size
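HEK 293 seeded at 250 cells/well receive compound via pintool. After 48 or 72 hr at 37 degree Celsius, 5% CO2 and 95% humidity, CellTiter-Glo is dispensed and luminescence read following 10 min at room temperature.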
FLuc inh = inhibitors of firefly (Photinus pyralis) luciferase. P08659. purified P. pyralis luciferase, luminescence, biochemical. Potency, µM (doses to about 115 µM), usual class: inhibitors. 2.5% of 76,000 active. AID 1347043; further: nearly all actives have a fitted effect of over 65% in size
Target sequence (P08659 whole entry, looked up): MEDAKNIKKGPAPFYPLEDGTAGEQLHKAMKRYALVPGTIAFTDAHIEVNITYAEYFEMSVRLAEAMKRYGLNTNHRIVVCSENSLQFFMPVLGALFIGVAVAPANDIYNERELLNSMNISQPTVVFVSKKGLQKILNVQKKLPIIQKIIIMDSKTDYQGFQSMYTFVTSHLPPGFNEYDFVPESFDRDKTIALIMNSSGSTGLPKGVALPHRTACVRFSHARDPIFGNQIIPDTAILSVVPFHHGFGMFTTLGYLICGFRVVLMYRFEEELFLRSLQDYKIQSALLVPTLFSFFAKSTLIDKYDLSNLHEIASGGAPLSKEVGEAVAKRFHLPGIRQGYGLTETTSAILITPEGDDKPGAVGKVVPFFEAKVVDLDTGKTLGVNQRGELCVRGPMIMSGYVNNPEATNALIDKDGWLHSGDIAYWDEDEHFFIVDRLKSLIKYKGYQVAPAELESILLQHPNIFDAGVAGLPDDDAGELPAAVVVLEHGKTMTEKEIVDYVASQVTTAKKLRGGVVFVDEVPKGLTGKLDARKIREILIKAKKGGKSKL
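Inhibitors were tested against purified firefly luciferase in a biochemical, low-substrate format (both substrates at 10uM) and luminescence measured with a CCD imager.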
GPT2 inhibitor = blocks human glutamate pyruvate transaminase 2 | 0.25% of 100,000 active | Recombinant GPT2, coupled pyruvate oxidase/HRP Amplex Red fluorescence | Q8TD30 | Potency, µM (highest dose often 57.7 µM), without a hit: top-dose activity change, negative = inhibition, usual class: inhibitors; further: nearly all actives have a fitted effect of over 60% in size
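Fluorescence read-out: pyruvate from GPT2 turnover coupled to pyruvate oxidase, HRP and Amplex Red (0.2mM ThPP, 0.2U/mL PO and HRP, 50uM Amplex final). Substrates 250uM a-KG, 2mM L-alanine; enzyme 10ng/uL; 30 min RT.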
NIH3T3 tox = NIH 3T3 cell cytotoxicity. NIH 3T3 viability, CellTiter-Glo ATP luminescence, 48-72 h. Potency, µM (top dose mostly 96.7 µM), for the others: at the highest dose activity change, negative = cytotoxicity, hits mostly inhibitors. 4.3% of 94,000 active; further: nearly all actives have a fitted effect of over 55% in size
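Mouse fibroblast NIH 3T3 cells, 400 per well, received compound via pintool and were incubated for 48 or 72 hr prior to CellTiter-Glo ATP luminescence measurement.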
hNpr1 antagonist = blocks ANP-stimulated signaling of human Npr1 receptor | HEK293 hNpr1 GloSensor cGMP, ANP-stimulated luminescence | P16066 | Potency, µM (top dose mostly 46.3 µM), without a hit: at the highest dose activity change, negative = inhibition, actives largely listed as inhibitors | 1.6% of 76,000 active; calls by dose curve; further: nearly all actives have a fitted effect of over 60% in size
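Compound pre-incubated 30 min at room temperature on GloSensor-loaded HEK293 cells stably carrying hNpr1 and the pGS-40F cGMP biosensor. Stimulation uses hNppA at 0.1 nM final; luminescence is taken at baseline and 20 min post-agonist.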
An asterisk follows results filed as active; ! = a repeat was not active; [ ] = remark or other dose. In the library only some 10% were active in any assay of this set; here they are far more common. Unless noted, the call rests on the fitted dose curve; in most records, active means well fitted curve in the direction sought with a large enough effect; inconclusive means small, poorly fitted or top-dose-only effect, or another doubt; inactive means no such curve, though single readings can be large; an effect the other way counts as inactive or inconclusive. On the % scale 0 is the no-effect control and ±100 the full control effect; potency means the concentration at half of the fitted maximal effect.

COc1ccc(C(=O)NC2CCCc3c2[nH]c2ccccc32)cc1OC (stereo not given) was read as HEK293 tox 45µM*, FLuc inh inactive, GPT2 inhibitor -20%, NIH3T3 tox inconclusive and hNpr1 antagonist -12%.
`CN1CCCCCC(O)c2cc(C(=O)N3CCc4ccccc43)ccc21` (stereo not given) gave HEK293 tox inconclusive, FLuc inh inconclusive, GPT2 inhibitor inconclusive, NIH3T3 tox 35µM* and hNpr1 antagonist inconclusive.
For COc1cccc(CN2Cc3nc(-c4c(C)noc4C)ccc3OCC2=O)c1 the results were HEK293 tox inconclusive, FLuc inh inactive, GPT2 inhibitor 5%[88.5 µM], NIH3T3 tox 40µM* and hNpr1 antagonist -7%[70.6 µM].
For O=C(N[C@@H]1CN(Cc2ccc(Cl)c(F)c2)C[C@H]1CO)C1CCC1 the results were HEK293 tox inconclusive, FLuc inh inactive, GPT2 inhibitor inactive, NIH3T3 tox -13% and hNpr1 antagonist 3%.
For CCc1cccc2c(C(CC(=O)NCc3ccco3)c3cccc([N+](=O)[O-])c3)c[nH]c12 (stereo not given) the results were HEK293 tox 45µM*, FLuc inh inactive, GPT2 inhibitor inactive, NIH3T3 tox 32µM* and hNpr1 antagonist -5%.
Screening Cc1c(-c2ccc(F)cc2)[nH]c2ccc(CNCc3cnn(C)c3)cc12 returned HEK293 tox 40µM*, FLuc inh inconclusive, GPT2 inhibitor -25%, NIH3T3 tox 40µM* and hNpr1 antagonist -22%.
For COc1cccc(N2CCN(c3nc(C(=O)NCc4cccnc4)cs3)CC2)c1 the results were HEK293 tox 32µM*, FLuc inh inconclusive, GPT2 inhibitor -11%, NIH3T3 tox inconclusive and hNpr1 antagonist 11µM*.
`COc1cc(OC)cc(C(=O)N2CCC(Cc3nc(-c4ccccc4)no3)CC2)c1` gave HEK293 tox inconclusive, FLuc inh inactive, GPT2 inhibitor inactive, NIH3T3 tox inconclusive and hNpr1 antagonist inconclusive.
For CCCN(CCC)C(=O)[C@@]12CCCC[C@H]1N(CCC(C)C)C(=O)CC2 the results were HEK293 tox inconclusive, FLuc inh inactive, GPT2 inhibitor inconclusive, NIH3T3 tox inconclusive and hNpr1 antagonist -9%.
CCOC(=O)c1ccc(NC(=O)c2ccc3c(c2)N(CC)C2CCCCN2C3=O)cc1 (stereo not given) was read as HEK293 tox 35µM*, FLuc inh inactive, GPT2 inhibitor inactive, NIH3T3 tox inconclusive and hNpr1 antagonist -25%.
For COC(=O)[C@@H]1Cc2c([nH]c3ccccc23)[C@H]2C[C@@H](NCc3ccccc3)C[C@@H](c3ccccc3F)N21 the results were HEK293 tox 25µM*, FLuc inh inactive, GPT2 inhibitor 5%, NIH3T3 tox 25µM* and hNpr1 antagonist -25%.
COc1ccc(C(=O)NC2CCCN(c3ccc4nnc(-c5ccccc5)n4n3)C2)cc1 (stereo not given) was read as HEK293 tox 22µM* and NIH3T3 tox inconclusive.
O=C(c1cccc2[nH]ccc12)N1CCC(N2C(=O)C3(CCCCC3)C2c2ccncc2)CC1 (stereo not given) was read as HEK293 tox inactive, FLuc inh inactive, GPT2 inhibitor inactive, NIH3T3 tox 3% and hNpr1 antagonist 10%.
For O=C1NCCCCCCN(Cc2ccncc2)[C@@H]2CN(C(=O)CCc3c[nH]c4ccccc34)CC[C@@H]12 the results were HEK293 tox inactive, FLuc inh inactive, GPT2 inhibitor inactive, NIH3T3 tox -16% and hNpr1 antagonist 6%.
`COc1cccc(-c2cnc3[nH]cc(CC(=O)NCc4cccnc4)c3c2)c1` gave HEK293 tox inconclusive, FLuc inh inactive, GPT2 inhibitor 5%[88.5 µM], NIH3T3 tox inconclusive and hNpr1 antagonist inconclusive.
Cc1noc(C)c1-c1cc2c(cc(C)n2C)c(-c2ccccc2)n1 was read as HEK293 tox inconclusive, FLuc inh inactive, GPT2 inhibitor inconclusive, NIH3T3 tox 50µM* and hNpr1 antagonist 1%[70.6 µM].
OCC1(CCCc2ccccc2)CCN(Cc2cccc3c2OCO3)CC1 was read as HEK293 tox inconclusive, FLuc inh inactive, GPT2 inhibitor 1%, NIH3T3 tox inconclusive and hNpr1 antagonist -5%.
O=C(c1cc(C2CC2)nc2onc(C3CCCN3)c12)N1CCC(F)CC1 (stereo not given) was read as HEK293 tox 0%, GPT2 inhibitor inactive and NIH3T3 tox inconclusive.
For COc1cccc(CN2Cc3nc(-c4ccc(F)cc4)ccc3OCC2=O)c1 the results were HEK293 tox inconclusive, FLuc inh inactive, GPT2 inhibitor -2%[88.5 µM], NIH3T3 tox 79µM* and hNpr1 antagonist -22%[70.6 µM].
Screening COc1cccc(-c2ccc(C(=O)N3CCC(NC(=O)c4ccc(Cl)nc4)CC3)cc2)c1 returned HEK293 tox inconclusive, GPT2 inhibitor -7% and NIH3T3 tox -24%.
Screening CCN(CC)C(=O)c1cc2c(n1C)CCN(Cc1ccc(F)cc1)C2 returned HEK293 tox -8%, FLuc inh inactive, GPT2 inhibitor 3%, NIH3T3 tox 4% and hNpr1 antagonist 4%.
Screening CN1Cc2ccc(NCc3ccccc3)nc2C(C)(C(=O)NCc2ccc3c(c2)OCO3)C1 (stereo not given) returned HEK293 tox inconclusive, FLuc inh inactive, GPT2 inhibitor -9%, NIH3T3 tox inconclusive and hNpr1 antagonist -28%.
COc1ccccc1Nc1ccnc(N2CCC(NC(=O)c3ccc(C)cc3)CC2)n1 was read as HEK293 tox inconclusive, GPT2 inhibitor inactive and NIH3T3 tox 40µM*.
`Cc1ccc(Nc2ccnc(N3CCCC(C(=O)NCCc4ccccc4)C3)n2)cc1` (stereo not given) gave HEK293 tox inconclusive, GPT2 inhibitor inactive and NIH3T3 tox 28µM*.
COc1ccc(OCc2nc3c(n2Cc2ccccc2)C(=O)N(Cc2ccccc2)CCN3)cc1OC was read as HEK293 tox inconclusive, FLuc inh inactive, GPT2 inhibitor -7%, NIH3T3 tox inconclusive and hNpr1 antagonist 2%.
For COCCNC(=O)C[C@@H]1C[C@@H](C(C)C)[C@H](CNS(=O)(=O)c2ccccc2)C=C1C the results were HEK293 tox -22%[172 µM], FLuc inh inactive, GPT2 inhibitor 3%[88.5 µM], NIH3T3 tox 112µM* and hNpr1 antagonist -4%[70.6 µM].
For c1ccc(-c2cc3c(cn2)CN(Cc2ccc4[nH]ccc4c2)CCN3)cc1 the results were HEK293 tox 50µM*, FLuc inh 56µM*, GPT2 inhibitor 2%[88.5 µM], NIH3T3 tox 25µM* and hNpr1 antagonist -5%[70.6 µM].
Screening Cc1ccccc1-c1nccc2c(=O)cc(N3CCOCC3)oc12 returned HEK293 tox inconclusive, FLuc inh inactive, GPT2 inhibitor 3%[88.5 µM], NIH3T3 tox 35µM* and hNpr1 antagonist 4%[70.6 µM].
CC(=O)N1CCC2(CC1)CC(N(Cc1ccc(F)cc1)C1CC1)CCO2 (stereo not given) was read as HEK293 tox -11%, FLuc inh inactive, GPT2 inhibitor inactive, NIH3T3 tox 4% and hNpr1 antagonist 4%.

Screening results (PubChem BioAssay)
